Several values for one entry are separate records, joined by “and”; a condition that tells them apart may be missing. Identical values can stand only once. Activity calls are given as the source filed them. How the source made its calls: active means hit-call score of the fitted dose curve at least 0.9, where 1 is the maximum; inactive means score below 0.9.
Target: Hypoxia-inducible factor 1-alpha (Homo sapiens) (UniProt Q16665)
Experiment: ATG_HIF1a_CIS: Attagene CIS-FACTORIAL HepG2 Assay for human Hypoxia Inducible Factor 1 (HIF1A) (AID 2282951)
Settings: HepG2 Attagene cis-factorial HIF1a reporter transcription; actives raise or lower the signal
In short: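 HepG2 cells transiently transfected with multiplexed cis-promoter reporter units; reporter mRNA read 24 h after dosing by RT-PCR, 6-FAM primer-extension labelling, HpaI digestion and capillary electrophoresis. Bidirectional fit versus DMSO baseline.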

Hypoxia-inducible factor 1-alpha (Homo sapiens), sequence (Q16665 whole entry, looked up): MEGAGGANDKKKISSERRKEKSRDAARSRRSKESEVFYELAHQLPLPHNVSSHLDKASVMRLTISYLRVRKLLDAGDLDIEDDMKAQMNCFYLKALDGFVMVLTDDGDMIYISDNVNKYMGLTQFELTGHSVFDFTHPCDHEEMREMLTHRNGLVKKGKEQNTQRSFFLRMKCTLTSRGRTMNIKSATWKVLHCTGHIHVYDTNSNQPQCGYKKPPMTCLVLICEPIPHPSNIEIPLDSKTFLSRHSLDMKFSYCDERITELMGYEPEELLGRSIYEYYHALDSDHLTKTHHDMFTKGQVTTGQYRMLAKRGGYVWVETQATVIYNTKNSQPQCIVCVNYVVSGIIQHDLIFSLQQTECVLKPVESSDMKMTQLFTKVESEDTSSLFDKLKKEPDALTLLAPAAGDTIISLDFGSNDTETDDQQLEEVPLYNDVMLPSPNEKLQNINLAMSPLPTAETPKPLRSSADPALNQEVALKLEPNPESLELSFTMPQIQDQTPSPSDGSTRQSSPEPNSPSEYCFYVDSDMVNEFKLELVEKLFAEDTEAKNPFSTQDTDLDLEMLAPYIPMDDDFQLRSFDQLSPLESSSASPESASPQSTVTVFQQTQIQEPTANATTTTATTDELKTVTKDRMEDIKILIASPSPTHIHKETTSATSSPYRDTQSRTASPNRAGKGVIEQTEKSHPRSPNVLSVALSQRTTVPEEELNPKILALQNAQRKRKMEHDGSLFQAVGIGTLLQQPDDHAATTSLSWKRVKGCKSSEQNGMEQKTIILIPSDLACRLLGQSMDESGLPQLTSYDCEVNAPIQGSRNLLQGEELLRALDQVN

For `CCC(C)c1nccnc1OC` (configuration not stated), which outcome is on record?
The outcome was “inactive”.

For `CCCCCCCCCC=CCC1CC(=O)OC1=O` (configuration not stated), which outcome is on record?
The outcome was “inactive”.

How did the outcome turn out when `CCCCCCCCCCCC(=O)O` was run?
Its outcome is “inactive”.

For `C[C@]12CC[C@@H]3c4ccc(O)cc4CC[C@H]3[C@@H]1C[C@@H](O)[C@@H]2O`, which outcome is on record?
Its outcome is “inactive”.

Which outcome does the source give for `O=C(O)C(=O)O` here?
The outcome was “inactive”.

How did the outcome turn out when `O=S(=O)(O)c1ccc2cc(O)ccc2c1` was run?
Its outcome is “inactive”.

`Cc1ccc(C)c(S(=O)(=O)O)c1` was tested. Which outcome did it give?
Its outcome is “inactive”.

`CCCCCCCCCCCCCCCC(=O)OC` was tested. Which outcome did it give?
Its outcome is “inactive”.

How did the outcome turn out when `CCC(C)c1ccccc1O` (configuration not stated) was run?
The outcome was “inactive”.

With `CC(C)[C@@H]1CC[C@@H](C)C[C@H]1O` as the compound, how does the outcome read?
The outcome was “inactive”.

How did the outcome turn out when `O=C1NS(=O)(=O)c2ccccc21` was run?
The outcome was “inactive”.

`CN(C)c1ccc(C(=C2C=CC(=[N+](C)C)C=C2)c2ccccc2)cc1` was tested. Which outcome did it give?
The outcome was “inactive”.

For `O=C(F)C(F)(F)C(F)(F)C(F)(F)C(=O)F`, which outcome is on record?
Its outcome is “inactive”.

`CC(=O)CC(C)C` was tested. Which outcome did it give?
The outcome was “inactive”.

Which outcome does the source give for `CCCCCCCCCCCC` here?
The outcome was “inactive”.

`CCCCC=O` was tested. Which outcome did it give?
The outcome was “inactive”.

With `OCC(CO)(CBr)CBr` as the compound, how does the outcome read?
The outcome was “inactive”.

With `CCCCC(CC)C(=O)O` (configuration not stated) as the compound, how does the outcome read?
The outcome was “inactive”.

For `Cc1ccc(S(=O)(=O)O)cc1`, which outcome is on record?
The outcome was “inactive”.

For `CCCCCCCCCCCCCCC`, which outcome is on record?
The outcome was “inactive”.

With `NS(=O)(=O)O` as the compound, how does the outcome read?
The outcome was “inactive”.

`CNNCc1ccc(C(=O)NC(C)C)cc1` was tested. Which outcome did it give?
Its outcome is “inactive”.

How did the outcome turn out when `C=CCOCC(CO)(CO)CO` was run?
The outcome was “inactive”.

How did the outcome turn out when `O=C(c1ccccc1)c1ccccc1` was run?
Its outcome is “inactive”.

For `CCCC=O`, which outcome is on record?
The outcome was “inactive”.

`Cc1[nH]nc2c1N=C(c1ccccc1Cl)c1cc([N+](=O)[O-])ccc1N2` was tested. Which outcome did it give?
The outcome was “inactive”.

For `CC(C)c1c(C(=O)Nc2ccccc2)c(-c2ccccc2)c(-c2ccc(F)cc2)n1CC[C@@H](O)C[C@@H](O)CC(=O)O`, which AC50 is on record?
Its AC50 is 57.9 µM (active) and 22.5 µM (active).

— PubChem BioAssay (EPA / NIEHS)
